The full data set covers some 8,800 targets. This sample favours those with a hit. About 0.5% of all pairs of compound and target were hits.
The targets below were run with Cn1cc(-c2ccc3c(c2)CCN3C(=O)Cc2cccc(C(F)(F)F)c2)c2c(N)ncnc21 (assay: log2 fold change, soluble protein after heating vs DMSO (PISA); higher = thermal stabilisation; K562 lysate, 10 uM; active = over 0.2 and 3.5 SD of the protein, either way, in both replicates (recomputed)).
How it was run: (§1)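 Log-two fold change in thermal stability relative to solvent controls is reported from duplicates. For each sample, crude K562 extract from dounce-homogenised pellets in PBS pH 7.4 with 1 mM MgCl2, at 1 mg/mL protein, was treated with 10 μM compound for 30 min. Aliquots heated for 3 min across 48°C-58°C were pooled, brought to 0.5% NP-40 at 4°C and cleared at 21,000xg for 90 min. The supernatant was quantified by TMTpro 16plex LC-MS/MS with channel sums equalised.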

Sequence of UniProt P08758 (P08758 whole entry, looked up): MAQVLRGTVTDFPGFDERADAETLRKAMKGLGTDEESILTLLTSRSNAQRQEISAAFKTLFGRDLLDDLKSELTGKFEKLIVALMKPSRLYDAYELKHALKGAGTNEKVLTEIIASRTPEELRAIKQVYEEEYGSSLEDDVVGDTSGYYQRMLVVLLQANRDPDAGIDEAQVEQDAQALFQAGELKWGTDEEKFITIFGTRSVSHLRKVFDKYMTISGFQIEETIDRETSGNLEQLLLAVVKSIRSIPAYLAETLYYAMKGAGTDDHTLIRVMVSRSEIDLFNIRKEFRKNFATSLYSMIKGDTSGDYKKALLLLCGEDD
Sequence of UniProt Q9P1F3 (Q9P1F3 whole entry, looked up): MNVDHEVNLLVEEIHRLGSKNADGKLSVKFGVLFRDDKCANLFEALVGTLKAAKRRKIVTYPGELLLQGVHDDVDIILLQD
Sequence of UniProt P00519 (P00519 whole entry, looked up): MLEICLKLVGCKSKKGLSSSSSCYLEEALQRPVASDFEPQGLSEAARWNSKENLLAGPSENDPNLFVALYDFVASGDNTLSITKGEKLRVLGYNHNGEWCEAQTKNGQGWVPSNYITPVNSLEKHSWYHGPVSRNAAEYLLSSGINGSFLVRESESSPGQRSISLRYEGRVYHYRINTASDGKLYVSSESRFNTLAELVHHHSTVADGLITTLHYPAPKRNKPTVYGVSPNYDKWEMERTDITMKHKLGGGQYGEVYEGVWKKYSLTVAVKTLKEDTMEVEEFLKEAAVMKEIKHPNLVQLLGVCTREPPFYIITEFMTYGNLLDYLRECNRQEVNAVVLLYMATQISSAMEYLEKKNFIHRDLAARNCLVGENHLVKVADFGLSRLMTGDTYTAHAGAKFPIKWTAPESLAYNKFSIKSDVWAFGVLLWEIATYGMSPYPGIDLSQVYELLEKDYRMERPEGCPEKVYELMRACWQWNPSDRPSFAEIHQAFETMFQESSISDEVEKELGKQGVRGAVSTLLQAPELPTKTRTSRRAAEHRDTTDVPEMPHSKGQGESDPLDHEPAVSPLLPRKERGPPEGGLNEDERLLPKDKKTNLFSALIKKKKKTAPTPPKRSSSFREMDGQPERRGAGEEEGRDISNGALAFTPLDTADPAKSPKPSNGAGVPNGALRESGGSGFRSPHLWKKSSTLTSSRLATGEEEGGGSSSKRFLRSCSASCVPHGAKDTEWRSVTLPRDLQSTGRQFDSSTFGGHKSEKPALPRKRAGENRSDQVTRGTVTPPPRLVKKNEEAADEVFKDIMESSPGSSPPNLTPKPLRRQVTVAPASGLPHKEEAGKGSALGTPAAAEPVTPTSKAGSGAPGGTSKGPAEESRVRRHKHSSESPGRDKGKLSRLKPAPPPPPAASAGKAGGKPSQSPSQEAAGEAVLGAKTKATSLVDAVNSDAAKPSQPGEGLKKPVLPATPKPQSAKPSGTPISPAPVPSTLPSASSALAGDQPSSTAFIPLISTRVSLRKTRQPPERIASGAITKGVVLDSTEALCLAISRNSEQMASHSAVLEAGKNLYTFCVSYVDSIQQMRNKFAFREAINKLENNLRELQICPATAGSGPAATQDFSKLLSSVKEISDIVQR
Sequence of UniProt P78536 (P78536 whole entry, looked up): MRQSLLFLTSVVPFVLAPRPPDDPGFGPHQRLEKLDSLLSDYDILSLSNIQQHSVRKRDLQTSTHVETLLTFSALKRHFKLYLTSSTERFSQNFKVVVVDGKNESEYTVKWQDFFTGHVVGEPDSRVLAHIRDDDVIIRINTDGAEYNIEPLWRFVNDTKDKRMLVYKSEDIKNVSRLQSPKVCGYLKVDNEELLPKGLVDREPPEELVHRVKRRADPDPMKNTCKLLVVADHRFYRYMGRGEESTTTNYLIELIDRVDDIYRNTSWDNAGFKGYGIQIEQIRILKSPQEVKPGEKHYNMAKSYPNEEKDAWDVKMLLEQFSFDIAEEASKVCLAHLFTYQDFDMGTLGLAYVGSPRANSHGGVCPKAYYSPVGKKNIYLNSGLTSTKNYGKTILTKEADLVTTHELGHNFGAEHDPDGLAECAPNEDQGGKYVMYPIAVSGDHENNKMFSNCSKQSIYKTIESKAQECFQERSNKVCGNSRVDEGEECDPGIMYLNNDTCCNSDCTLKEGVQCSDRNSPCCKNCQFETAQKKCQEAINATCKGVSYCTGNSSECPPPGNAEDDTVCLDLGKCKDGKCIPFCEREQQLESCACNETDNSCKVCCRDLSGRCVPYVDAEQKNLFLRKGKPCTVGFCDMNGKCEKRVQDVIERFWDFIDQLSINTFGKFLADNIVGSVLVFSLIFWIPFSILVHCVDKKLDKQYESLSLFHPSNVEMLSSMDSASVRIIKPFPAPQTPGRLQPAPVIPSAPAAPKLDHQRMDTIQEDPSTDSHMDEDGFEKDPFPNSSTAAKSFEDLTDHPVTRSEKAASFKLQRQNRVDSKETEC
Sequence of UniProt Q9BT30 (Q9BT30 whole entry, looked up): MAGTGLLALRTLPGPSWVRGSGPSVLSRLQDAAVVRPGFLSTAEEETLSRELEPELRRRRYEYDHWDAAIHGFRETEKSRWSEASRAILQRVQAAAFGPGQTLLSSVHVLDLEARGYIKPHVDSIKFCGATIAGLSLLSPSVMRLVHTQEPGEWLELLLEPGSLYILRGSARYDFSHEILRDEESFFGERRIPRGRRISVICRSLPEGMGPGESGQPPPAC
Sequence of UniProt P27216 (P27216 whole entry, looked up): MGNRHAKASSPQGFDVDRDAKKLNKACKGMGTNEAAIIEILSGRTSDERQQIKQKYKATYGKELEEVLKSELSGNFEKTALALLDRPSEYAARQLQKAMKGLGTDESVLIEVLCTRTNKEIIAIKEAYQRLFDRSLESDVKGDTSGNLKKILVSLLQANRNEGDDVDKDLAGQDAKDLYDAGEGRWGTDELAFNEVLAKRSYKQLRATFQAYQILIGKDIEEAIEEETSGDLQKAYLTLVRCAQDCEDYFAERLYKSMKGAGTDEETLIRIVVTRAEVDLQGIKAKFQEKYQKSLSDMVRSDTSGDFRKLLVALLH
Sequence of UniProt Q9NXR5 (Q9NXR5 whole entry, looked up): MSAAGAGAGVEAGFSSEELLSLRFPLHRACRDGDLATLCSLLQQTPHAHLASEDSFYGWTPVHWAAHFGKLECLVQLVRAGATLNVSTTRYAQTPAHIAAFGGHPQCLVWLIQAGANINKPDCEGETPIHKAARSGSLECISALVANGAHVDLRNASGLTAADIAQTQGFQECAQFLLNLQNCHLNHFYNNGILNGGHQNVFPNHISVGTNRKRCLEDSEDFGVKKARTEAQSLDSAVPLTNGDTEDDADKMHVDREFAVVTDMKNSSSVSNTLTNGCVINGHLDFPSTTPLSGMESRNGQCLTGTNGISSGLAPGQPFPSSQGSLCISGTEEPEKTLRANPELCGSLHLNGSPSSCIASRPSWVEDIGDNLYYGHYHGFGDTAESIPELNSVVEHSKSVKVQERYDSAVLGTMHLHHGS
Sequence of UniProt Q6AI12 (Q6AI12 whole entry, looked up): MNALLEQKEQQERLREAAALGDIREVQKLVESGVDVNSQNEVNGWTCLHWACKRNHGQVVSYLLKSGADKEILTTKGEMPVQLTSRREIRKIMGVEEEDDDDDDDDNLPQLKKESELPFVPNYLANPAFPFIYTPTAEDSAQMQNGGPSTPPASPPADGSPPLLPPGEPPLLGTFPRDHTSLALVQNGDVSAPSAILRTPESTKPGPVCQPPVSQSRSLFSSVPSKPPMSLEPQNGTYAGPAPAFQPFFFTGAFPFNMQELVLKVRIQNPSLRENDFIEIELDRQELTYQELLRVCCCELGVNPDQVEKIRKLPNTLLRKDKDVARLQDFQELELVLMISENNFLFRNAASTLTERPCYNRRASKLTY
Sequence of UniProt Q8N302 (Q8N302 whole entry, looked up): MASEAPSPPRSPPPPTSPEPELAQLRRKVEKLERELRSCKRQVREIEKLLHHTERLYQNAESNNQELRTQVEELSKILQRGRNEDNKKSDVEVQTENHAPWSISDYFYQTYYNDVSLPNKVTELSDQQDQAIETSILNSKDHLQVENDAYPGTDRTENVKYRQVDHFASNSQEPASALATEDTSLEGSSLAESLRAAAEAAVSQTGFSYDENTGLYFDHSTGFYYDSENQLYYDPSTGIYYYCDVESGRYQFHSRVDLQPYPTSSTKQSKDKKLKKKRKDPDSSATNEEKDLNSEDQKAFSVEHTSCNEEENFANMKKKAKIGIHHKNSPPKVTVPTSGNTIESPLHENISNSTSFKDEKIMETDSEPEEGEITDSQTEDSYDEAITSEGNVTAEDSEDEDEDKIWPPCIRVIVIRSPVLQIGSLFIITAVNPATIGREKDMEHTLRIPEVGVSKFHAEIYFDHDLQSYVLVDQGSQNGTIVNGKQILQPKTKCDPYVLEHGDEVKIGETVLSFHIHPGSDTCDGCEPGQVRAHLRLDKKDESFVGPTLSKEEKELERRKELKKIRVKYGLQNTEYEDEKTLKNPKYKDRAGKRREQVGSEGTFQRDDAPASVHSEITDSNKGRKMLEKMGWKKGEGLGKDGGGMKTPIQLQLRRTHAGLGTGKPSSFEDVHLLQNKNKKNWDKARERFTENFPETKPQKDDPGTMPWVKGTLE
Sequence of UniProt P14621 (P14621 whole entry, looked up): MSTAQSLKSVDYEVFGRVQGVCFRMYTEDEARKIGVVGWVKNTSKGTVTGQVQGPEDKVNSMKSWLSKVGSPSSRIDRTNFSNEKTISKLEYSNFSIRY
Sequence of UniProt Q3SXY8 (Q3SXY8 whole entry, looked up): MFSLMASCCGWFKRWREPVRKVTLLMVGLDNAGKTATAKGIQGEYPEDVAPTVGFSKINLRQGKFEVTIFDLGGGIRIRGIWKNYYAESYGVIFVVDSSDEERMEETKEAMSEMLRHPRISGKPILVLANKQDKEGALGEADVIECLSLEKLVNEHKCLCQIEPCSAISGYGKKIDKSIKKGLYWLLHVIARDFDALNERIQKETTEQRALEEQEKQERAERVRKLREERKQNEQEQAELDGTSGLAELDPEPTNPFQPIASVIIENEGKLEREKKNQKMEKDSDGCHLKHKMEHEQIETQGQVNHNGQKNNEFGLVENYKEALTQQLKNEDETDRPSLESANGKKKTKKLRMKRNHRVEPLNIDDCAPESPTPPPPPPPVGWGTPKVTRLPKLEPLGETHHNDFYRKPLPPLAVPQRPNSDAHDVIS

Question: How did the log2 fold change turn out when ALDH18A1 isoform 2 (UniProt P54886) was run?
Answer: The log2 fold change was 0.181 (inactive).

Question: Which log2 fold change does the source give for ACIN1 (UniProt E7EQT4) here?
Answer: Its log2 fold change is 0.195 (inactive).

Question: ANKRD40 (UniProt Q6AI12) was tested. Which log2 fold change did it give?
Answer: The log2 fold change was -0.064 (inactive).

Question: With ABRACL (UniProt Q9P1F3) as the target, how does the log2 fold change read?
Answer: The log2 fold change was -0.067 (inactive).

Question: Which log2 fold change does the source give for ADD1 isoform 4 (UniProt P35611) here?
Answer: The log2 fold change was -0.075 (inactive).

Question: With ANKRD10 (UniProt Q9NXR5) as the target, how does the log2 fold change read?
Answer: The log2 fold change was 0.012 (inactive).

Question: Which log2 fold change does the source give for ACVR1 (UniProt Q04771) here?
Answer: The log2 fold change was -0.046 (inactive).

Question: ALDH3A1 (UniProt P30838) was tested. Which log2 fold change did it give?
Answer: Its log2 fold change is -0.024 (inactive).

Question: How did the log2 fold change turn out when ALKBH1 (UniProt Q13686) was run?
Answer: Its log2 fold change is 0.007 (inactive).

Question: ANXA2 (UniProt H0YL33) was tested. Which log2 fold change did it give?
Answer: Its log2 fold change is 0.022 (inactive).

Question: For ALG3 (UniProt Q92685), which log2 fold change is on record?
Answer: The log2 fold change was 0.068 (inactive).

Question: ADAM17 (UniProt P78536) was tested. Which log2 fold change did it give?
Answer: The log2 fold change was 0.054 (inactive).

Question: How did the log2 fold change turn out when ABCA3 (UniProt Q99758) was run?
Answer: The log2 fold change was -0.066 (inactive).

Question: ARL13B (UniProt Q3SXY8) was tested. Which log2 fold change did it give?
Answer: The log2 fold change was -0.012 (inactive).

Question: ARHGEF2 (UniProt V9GYF0) was tested. Which log2 fold change did it give?
Answer: The log2 fold change was -0.139 (inactive).

Question: With ABCC5 (UniProt O15440) as the target, how does the log2 fold change read?
Answer: The log2 fold change was -0.047 (inactive).

Question: How did the log2 fold change turn out when ANKRD30B (UniProt Q9BXX2) was run?
Answer: Its log2 fold change is -0.015 (inactive).

Question: How did the log2 fold change turn out when ANXA5 (UniProt P08758) was run?
Answer: Its log2 fold change is 0.022 (inactive).

Question: With ANXA13 isoform 2 (UniProt P27216) as the target, how does the log2 fold change read?
Answer: Its log2 fold change is 0.104 (inactive).

Question: For ABL1 isoform 2 (UniProt P00519), which log2 fold change is on record?
Answer: Its log2 fold change is -0.002 (inactive).

Question: How did the log2 fold change turn out when ALKBH7 (UniProt Q9BT30) was run?
Answer: The log2 fold change was -0.226 (inactive).

Question: Which log2 fold change does the source give for ARMCX5 (UniProt Q6P1M9) here?
Answer: Its log2 fold change is -0.07 (inactive).

These targets were tested with Cn1cc(CNCC2CCN(c3ncc(C(=O)NO)cn3)CC2)c2ccccc21 [quisinostat] in the same assay as above.
How it was run: as §1

Question: AIMP2 isoform 2 (UniProt Q13155) was tested. Which log2 fold change did it give?
Answer: The log2 fold change was -0.106 (inactive).

Question: For ALDH18A1 isoform 2 (UniProt P54886), which log2 fold change is on record?
Answer: The log2 fold change was 0.397 (inactive).

Question: With ACIN1 (UniProt E7EQT4) as the target, how does the log2 fold change read?
Answer: Its log2 fold change is -0.087 (inactive).

Question: For ANKRD40 (UniProt Q6AI12), which log2 fold change is on record?
Answer: The log2 fold change was -0.161 (inactive).

Question: For ABRACL (UniProt Q9P1F3), which log2 fold change is on record?
Answer: Its log2 fold change is 0.053 (inactive).

Question: How did the log2 fold change turn out when ANKRD10 (UniProt Q9NXR5) was run?
Answer: Its log2 fold change is 0.001 (inactive).

Question: ALDH3A1 (UniProt P30838) was tested. Which log2 fold change did it give?
Answer: Its log2 fold change is -0.381 (inactive).

Question: With ANXA2 (UniProt H0YL33) as the target, how does the log2 fold change read?
Answer: The log2 fold change was 0.134 (inactive).

Question: For ALG3 (UniProt Q92685), which log2 fold change is on record?
Answer: Its log2 fold change is 0.077 (inactive).

Question: With AGPAT2 (UniProt O15120) as the target, how does the log2 fold change read?
Answer: Its log2 fold change is 0.006 (inactive).

Question: How did the log2 fold change turn out when ADAM17 (UniProt P78536) was run?
Answer: Its log2 fold change is 0.01 (inactive).

Question: ABCA3 (UniProt Q99758) was tested. Which log2 fold change did it give?
Answer: The log2 fold change was 0.08 (inactive).

Question: ARL13B (UniProt Q3SXY8) was tested. Which log2 fold change did it give?
Answer: The log2 fold change was -0.313 (inactive).

Question: ACYP2 (UniProt P14621) was tested. Which log2 fold change did it give?
Answer: The log2 fold change was -0.047 (inactive).

Question: With AGGF1 (UniProt Q8N302) as the target, how does the log2 fold change read?
Answer: Its log2 fold change is -0.041 (inactive).

Question: How did the log2 fold change turn out when AMDHD2 (UniProt Q9Y303) was run?
Answer: Its log2 fold change is -0.001 (inactive).

Question: With ACLY isoform 2 (UniProt P53396) as the target, how does the log2 fold change read?
Answer: Its log2 fold change is 0.162 (inactive).

Question: How did the log2 fold change turn out when ABCC5 (UniProt O15440) was run?
Answer: The log2 fold change was -0.003 (inactive).

Question: Which log2 fold change does the source give for ANXA5 (UniProt P08758) here?
Answer: The log2 fold change was 0.111 (inactive).

Question: With ANXA13 isoform 2 (UniProt P27216) as the target, how does the log2 fold change read?
Answer: The log2 fold change was -0.022 (inactive).

Question: With ABL1 isoform 2 (UniProt P00519) as the target, how does the log2 fold change read?
Answer: Its log2 fold change is -0.074 (inactive).

Question: ALKBH7 (UniProt Q9BT30) was tested. Which log2 fold change did it give?
Answer: Its log2 fold change is 0.006 (inactive).

Each target was assayed with Cn1cncc1[C@@](N)(c1ccc(Cl)cc1)c1ccc2c(c1)c(-c1cccc(Cl)c1)cc(=O)n2C [tipifarnib] in the same assay as above.
How it was run: as §1

Question: How did the log2 fold change turn out when ACIN1 (UniProt E7EQT4) was run?
Answer: The log2 fold change was -0.021 (inactive).

Question: With ANKRD40 (UniProt Q6AI12) as the target, how does the log2 fold change read?
Answer: The log2 fold change was 0.137 (inactive).

Question: ABRACL (UniProt Q9P1F3) was tested. Which log2 fold change did it give?
Answer: Its log2 fold change is 0.023 (inactive).

Question: With ANKRD10 (UniProt Q9NXR5) as the target, how does the log2 fold change read?
Answer: Its log2 fold change is -0.028 (inactive).

Question: With ACVR1 (UniProt Q04771) as the target, how does the log2 fold change read?
Answer: The log2 fold change was -0.309 (inactive).

Question: How did the log2 fold change turn out when ALKBH1 (UniProt Q13686) was run?
Answer: Its log2 fold change is 0.137 (inactive).

Question: ANXA2 (UniProt H0YL33) was tested. Which log2 fold change did it give?
Answer: The log2 fold change was 0.199 (inactive).

Question: How did the log2 fold change turn out when ACAT1, A0A5F9ZHJ0 was run?
Answer: The log2 fold change was 0.07 (inactive).

Question: How did the log2 fold change turn out when AGPAT2 (UniProt O15120) was run?
Answer: Its log2 fold change is 0.029 (inactive).

Question: Which log2 fold change does the source give for ALG13 isoform 2 (UniProt Q9NP73) here?
Answer: The log2 fold change was 0.371 (inactive).

Question: How did the log2 fold change turn out when ADAM17 (UniProt P78536) was run?
Answer: The log2 fold change was 0.039 (inactive).

Question: Which log2 fold change does the source give for ADK, A0A5F9ZH76 here?
Answer: Its log2 fold change is 0.487 (inactive).

Question: For ARHGEF2 (UniProt V9GYF0), which log2 fold change is on record?
Answer: Its log2 fold change is -0.23 (inactive).

Question: With ACYP2 (UniProt P14621) as the target, how does the log2 fold change read?
Answer: The log2 fold change was 0.009 (inactive).

Question: AGGF1 (UniProt Q8N302) was tested. Which log2 fold change did it give?
Answer: The log2 fold change was -0.06 (inactive).

Question: ACLY isoform 2 (UniProt P53396) was tested. Which log2 fold change did it give?
Answer: The log2 fold change was 0.02 (inactive).

Question: ANKRD44 isoform 2 (UniProt Q8N8A2) was tested. Which log2 fold change did it give?
Answer: The log2 fold change was 0 (inactive).

Question: ANKRD30B (UniProt Q9BXX2) was tested. Which log2 fold change did it give?
Answer: The log2 fold change was -0.065 (inactive).

Question: For AP3D1 isoform 2 (UniProt O14617), which log2 fold change is on record?
Answer: The log2 fold change was -0.132 (inactive).

Question: With ANXA5 (UniProt P08758) as the target, how does the log2 fold change read?
Answer: Its log2 fold change is 0.019 (inactive).

Question: Which log2 fold change does the source give for ANXA13 isoform 2 (UniProt P27216) here?
Answer: Its log2 fold change is 0.123 (inactive).

Question: How did the log2 fold change turn out when ABL1 isoform 2 (UniProt P00519) was run?
Answer: Its log2 fold change is -0.074 (inactive).

Question: With ALKBH7 (UniProt Q9BT30) as the target, how does the log2 fold change read?
Answer: Its log2 fold change is 0.107 (inactive).

Question: Which log2 fold change does the source give for ARMCX5 (UniProt Q6P1M9) here?
Answer: The log2 fold change was -0.023 (inactive).
